The source made the active and inactive calls. Rule for the calls: active = hit-call score of the fitted dose curve at least 0.9, where 1 is the maximum; inactive = score below 0.9.

This assay can be described thus: ATG_GLI_CIS: Attagene CIS-FACTORIAL HepG2 Assay for human Zinc Finger Protein GLI1 (AID 2282945). The conditions noted are these: HepG2, Attagene cis-factorial reporter mRNA, GLI element; actives raise or lower the signal. The method, then:
ATG_CIS is a cell-based, multiplexed-readout assay that uses HepG2, a human liver cell line, with measurements taken at 24 hours after chemical dosing in a 24-well plate.ATG_GLI_CIS is one of 52 assay component(s) measured or calculated from the ATG_CIS assay. It is designed to make measurements of mRNA induction, a form of inducible reporter, as detected with fluorescence intensity signals by Reverse transcription polymerase chain reaction (RT-PCR) and Capillary electrophoresis technology.Data from the assay component ATG_GLI_CIS was analyzed into 1 assay endpoint. This assay endpoint, ATG_GLI_CIS, was analyzed with bidirectional fitting relative to DMSO as the negative control and baseline of activity. Using a type of inducible reporter, measures of mRNA for gain or loss-of-signal activity can be used to understand the reporter gene at the transcription factor-level as they relate to the gene GLI1. Furthermore, this assay endpoint can be referred to as a primary readout, because this assay has produced multiple assay endpoints where this one serves a reporter gene function. To generalize the intended target to other relatable targets, this assay endpoint is annotated to the dna binding intended target family, where the subfamily is zinc finger.
Human liver HepG2 cells are transiently transfected with multiple reporter transcription units (MRTUs) in 6-well plates using FuGene 6 reagent (Roche; 3 ml FuGene/1 mg DNA). The MRTU constructs are regulated by a cis-regulating element (promoter). […] A major difference between the CIS and TRANS system is that in CIS activities of endogenous TFs are measured, whereas the TRANS assay evaluates changes in activities of exogenous, chimeric NR-Gal4 proteins. […] At the end of 24 hour incubation, total RNA was isolated using TriZol reagent (Invitrogen). The isolated RNA is then reverse-transcribed using oligo(dT) primer and Mo-MLV reverse transcriptase (Invitrogen) with DNAse I (Ambion) treatment for 30 min. The one-tenth of the produced cDNA was amplified by PCR using Taq DNA polymerase (Invitrogen) and two reporter sequence-specific primers. The PCR products were fluorescently labeled by primer extension with 6-arboxyfluorescein (6-FAM) 5'-labeled reporter sequence-specific primer (2 min at 95 C, 20 s at 68 C and 10 min at 72 C) and these products were digested with 5U of HpaI (New England Biolabs) for 2h at 37 C. The fragments were purified using Qiaquick PCR columns (Qiagen), analyzed on an ABI 3130xL genetic analyzer (Applied Biosystems) with peak positions identified by using a set of X-rhodamine (ROX)-labeled MapMarker1000 molecular weight standards (BioVentures). The raw capillary electrophoresis data was processed using Attagraph software (Attagene).
As for `CCc1cc(Cc2cc(CC)cc(C(C)(C)C)c2O)c(O)c(C(C)(C)C)c1`, the AC50 (usually the concentration at which the activity in the assay is half-maximal) was 17.1 µM (active).
With `CC(C=O)Cc1ccc(C(C)(C)C)cc1` (stereo not given), the compound was called inactive.
The same measure, in the same setting: the same measure for `COc1cc([C@@H]2c3cc4c(cc3[C@@H](O[C@@H]3O[C@@H]5CO[C@@H](C)O[C@H]5[C@H](O)[C@H]3O)[C@H]3COC(=O)[C@H]23)OCO4)cc(OC)c1O`: “inactive”.
As to `CC1(C)CCC[C@]2(C)[C@H]3CCO[C@]3(C)CC[C@@H]12`, the compound was called inactive.
`N#Cc1cscn1`: the compound was classed as inactive.
For `CCCCCCC(=O)c1ccccc1`, the result was inactive.
Same read-out and setting: the entry for `CC(O)C1CCCCC1` (stereo not given) is “inactive”.
In the case of `O=C1OC[C@H](Cc2cccc(O)c2)[C@H]1Cc1cccc(O)c1`, the compound was classed as inactive.
Consider `CCOc1ccc(N=Nc2ccc(C=Cc3ccc(N=Nc4ccc(OCC)cc4)cc3S(=O)(=O)O)c(S(=O)(=O)O)c2)cc1`, for which the compound was called inactive.
As for `C=CCN(CC=C)CC=C`, the call was inactive.
In the case of `COC(=O)c1cccnc1`, the result was inactive.
`CCCCCCCCCC(C)C=O` (stereo not given): the call was inactive.
With `CSc1c(Cl)c(Cl)c(Cl)c(Cl)c1Cl`, the AC50 is 185 µM (active).
For `CS(C)=O`, the outcome was inactive.
Consider `Brc1ccc(Br)c(Br)c1`, for which the compound was classed as inactive.
In the case of `CC(=O)C1(C)CC2=C(CCCC2(C)C)CC1C` (stereo not given), the AC50 was 53.8 µM (active).
`CC(C)(CO)[C@@H](O)C(=O)NCCC(=O)O`: the outcome was inactive.
The same measure, in the same setting: the entry for `Cc1ccc(C)o1` is “inactive”.
For the compound `C=CCCCCCCCCCC`, the compound was classed as inactive.
Regarding `CC(=O)Nc1ccc(C(=O)CCl)cc1`, the compound was called inactive.
`CC(=O)CC(=O)Nc1ccc(C)cc1C`: the outcome was inactive.
`O=C(c1ccccc1)C(O)c1ccccc1` (stereo not given): the compound was called inactive.
In the case of `O=P(O)(O)O`, the compound was called inactive.
For `O=CN1CCOCC1`, the outcome was inactive.
As for `CN(C)c1cccc(O)c1`, the result was inactive.
Same read-out and setting: the entry for `Cc1ccc(N)c(S(=O)(=O)O)c1` is “inactive”; for `CC1CCC(C(C)C)C(O)C1` (stereo not given) it is “inactive”.
On to `COC(=O)c1ccc(C)cc1C1=NC(C)(C(C)C)C(=O)N1` (stereo not given) (tested in a mixture with another compound), for which the call was inactive.
In the case of `CCN(CCC#N)c1ccc(N=Nc2ccc([N+](=O)[O-])cc2)cc1`, the call was inactive.
Take `CCOc1ccc(NC(=O)CC(C)O)cc1` (stereo not given): the compound was classed as inactive.
Turning to `CCCCOCC`, the call was inactive.
In the case of `C#CC(C)(O)CC(C)C` (stereo not given), the call was inactive.
Turning to `COc1ccc(CCN2CCC(Nc3nc4ccccc4n3Cc3ccc(F)cc3)CC2)cc1`, the compound was called inactive.
`C=Cc1ccc(C(C)(C)C)cc1`: the outcome was inactive.
In the case of `O=c1c(O)c(-c2ccc(O)cc2)oc2cc(O)cc(O)c12`, the outcome was inactive.
With `CC(C)NCC(O)COc1ccc(CC(N)=O)cc1` (stereo not given), the compound was classed as inactive.
As to `CCc1cc(C(C)(C)C)c(O)c(C(C)(C)C)c1`, the outcome was inactive.
Regarding `CCCCC(CC)COC(=O)c1ccc(O)cc1` (stereo not given), the outcome was inactive.
As for `Nc1ccc(Cl)c([N+](=O)[O-])c1`, the compound was called inactive.
In the case of `COc1ccc(N)c([N+](=O)[O-])c1`, the compound was called inactive.

(Values after PubChem BioAssay (EPA / NIEHS).)
